Hits are enriched below; roughly 4.2% of the tested compounds scored in any of these assays.
DAX1 StAR inh – blocks DAX1 repression of SF-1 activated StAR promoter; AID 652010; hit rate 1.1% among 370,000; inhibition, % at 6.8 µM; HEK293T StAR-luciferase reporter, SF-1/DAX-1 repression relief;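 active = inhibition above the mean over all tested compounds plus 3 SD, cut at about 3.6% in these data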;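 also: 0% = DAX-1 cells with DMSO and 100% = cells lacking DAX-1 with DMSO; higher inhibition means more luminescence from relief of DAX-1 repression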
hgDAF-12 ag – activates the H. glycines DAF-12 receptor ligand-binding domain. HEK293 GAL4-hgDAF12 UAS-luciferase reporter, agonist luminescence; normalized to butyrate control. AID 687014. activation, % at 6.8 µM. hit rate 1.8% among 370,000;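 active = activation above a cutoff set at the mean of all screened compounds plus 3 SD, cut at about 10% in these data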;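 also: 0% = DMSO wells and 100% = sodium butyrate wells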
hcDAF-12 act – activators of H. contortus DAF-12 nuclear receptor. HEK293 hcDAF-12 lit1-tk-luc reporter, luminescence; 0% DMSO, 100% Δ7-dafachronic acid. activation, % at 6.8 µM. hit rate 1.4% among 370,000;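 active = activation above the mean of all tested compounds plus 3 SD, cut at about 5.5% in these data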;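 also: 100% = response to 3 µM Δ7-dafachronic acid high control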
ssDAF12 agonist – activators of S. stercoralis DAF-12 nuclear receptor; hit rate 1% among 370,000; HEK293 ssDAF-12/GRIP1 lit1-tk-luc reporter, luminescence; % of 3 µM dafachronic acid response; activation, % at 6.8 µM; AID 652126;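 active = activation above the mean over all tested compounds plus 3 SD, cut at about 0.9% in these data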;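 also: 0% = DMSO-only wells and 100% = 3 µM delta7-dafachronic acid wells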
SMARCA2 activ – SMARCA2 function activation, primary screen; MG213 cells, MMTV-luciferase reporter, dexamethasone, overnight; activation, % at 9.1 µM; hit rate 1% among 370,000; AID 652017; in the data active = activation above about 7.8%;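 also: 0% = vehicle wells and 100% = reference activator wells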
SMARCA2 conf – confirmation of SMARCA2 (BRM) function activators; AID 652260; hit rate 30% among 3,500; activation, % at 9.1 µM; MG213 cells, MMTV-luciferase with dexamethasone, luminescence, overnight; MG213 cells expressing E1A, Rb sequestered; DMSO wells 0%, reference activator 100%; shares compounds with SMARCA2 activ;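 active = activation above its plate's cutoff, the mean activation of tested wells plus 3 SD, cut at about 7.9% in these data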
VP16 Luc act – activates GAL4-VP16 luciferase, flagging SMARCA2 activator hits. HEK293 GAL4-VP16 pG5luc reporter, luciferase luminescence; scaled: DMSO wells 0%, SAHA wells 100%. shares compounds with SMARCA2 activ. activation, % at 9.1 µM. hit rate 41% among 3,500;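 active = activation above the solvent-only control well mean plus 3 SD, averaged across control plates, cut at about 5.2% in these data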
* hit, by the source's call.

How did COc1ccc(Cn2ccc3ccc(-c4ccc5ccn(C(=O)c6ccccc6)c5c4)cc32)cc1 do in these assays?
DAX1 StAR inh: 0; hgDAF-12 ag: 2; hcDAF-12 act: 0; ssDAF12 agonist: -1; SMARCA2 activ: 2

How did CC(=O)c1cccc(NC(=O)N2CCc3ccccc3C2)c1 do in these assays?
DAX1 StAR inh: 0; hgDAF-12 ag: 7; hcDAF-12 act: 2; ssDAF12 agonist: -1; SMARCA2 activ: 8.2*; SMARCA2 conf: 4; VP16 Luc act: 7.8*

Results for Cc1cc(NC(=O)CSc2c[nH]c3ccccc23)no1 ?
DAX1 StAR inh: 0; hgDAF-12 ag: 4; hcDAF-12 act: 5; ssDAF12 agonist: 0; SMARCA2 activ: -3

How did Cc1cccc(Nc2nnc(SCC(=O)NCC3CCCO3)s2)c1C (stereo unspecified) do in these assays?
DAX1 StAR inh: -1; hgDAF-12 ag: 6; hcDAF-12 act: 2; ssDAF12 agonist: -1; SMARCA2 activ: 1

How did COc1cccc(-c2cnc(C(O)c3ccccc3)[nH]2)c1 (stereo unspecified) do in these assays?
DAX1 StAR inh: 0; hgDAF-12 ag: -2; hcDAF-12 act: 0; ssDAF12 agonist: -1; SMARCA2 activ: 9.2*; SMARCA2 conf: -2; VP16 Luc act: 8.7*

What do the screens show for `CCOC(=O)c1c(C)[nH]c(N=Nc2ccc(OC)cc2)c1C`?
DAX1 StAR inh: 3; hgDAF-12 ag: 9; hcDAF-12 act: 1; ssDAF12 agonist: -1; SMARCA2 activ: 9.3*; SMARCA2 conf: 4; VP16 Luc act: 7.7*

How did CCC(Sc1nc2ccccc2c(=O)n1CC1CCCO1)C(=O)NCc1cccnc1 (stereo unspecified) do in these assays?
DAX1 StAR inh: 0; hgDAF-12 ag: 0; hcDAF-12 act: 0; ssDAF12 agonist: -2; SMARCA2 activ: 8.3*; SMARCA2 conf: 0; VP16 Luc act: 0

How did COC(=O)C1=C(C)N(C)C(=NCC2CC2)NC1c1ccccc1C(F)(F)F (stereo unspecified) do in these assays?
DAX1 StAR inh: -1; hgDAF-12 ag: -2; hcDAF-12 act: 0; ssDAF12 agonist: -1; SMARCA2 activ: 5

Results for O=C(CCl)Nc1ccc(N=Nc2ccccc2)cc1 ?
DAX1 StAR inh: -1; hgDAF-12 ag: 5; hcDAF-12 act: 3; ssDAF12 agonist: 0; SMARCA2 activ: 7

What do the screens show for `Cc1ccc(C(=O)CSC2=C(C#N)C(c3ccco3)C3=C(CCCC3=O)N2)cc1` (stereo unspecified)?
DAX1 StAR inh: -2; hgDAF-12 ag: 2; hcDAF-12 act: -1; ssDAF12 agonist: -1; SMARCA2 activ: 0

What do the screens show for `Cc1ccc(NNC(=O)c2c(F)cccc2Cl)cc1C`?
DAX1 StAR inh: 0; hgDAF-12 ag: 2; hcDAF-12 act: 4; ssDAF12 agonist: -1; SMARCA2 activ: 8.1*; SMARCA2 conf: 1; VP16 Luc act: 1

What do the screens show for `CCCNCc1cc(Cl)c(OCC)c(Cl)c1`?
DAX1 StAR inh: -1; hgDAF-12 ag: 0; hcDAF-12 act: -1; ssDAF12 agonist: -2; SMARCA2 activ: 9.1*; SMARCA2 conf: -4; VP16 Luc act: -1

What do the screens show for `COc1cc(/C=C/c2nc3ccccc3s2)cc(OC)c1O`?
DAX1 StAR inh: -1; hgDAF-12 ag: 3; hcDAF-12 act: -1; ssDAF12 agonist: -2; SMARCA2 activ: 11*; SMARCA2 conf: 3; VP16 Luc act: 2

How did O=C(c1cc(-c2ccc(Br)cc2)on1)N1CCCCCC1 do in these assays?
DAX1 StAR inh: 1; hgDAF-12 ag: 4; hcDAF-12 act: 2; ssDAF12 agonist: 0; SMARCA2 activ: 9.4*; SMARCA2 conf: 4; VP16 Luc act: 5.7*

Screening results: PubChem BioAssay, The Scripps Research Institute Molecular Screening Center
